DT40 TDP1 no CPT = qHTS for Inhibitors of human tyrosyl-DNA phosphodiesterase 1 (TDP1): qHTS in cells in absence of CPT | DT40 Tdp1-/- hTDP1 cells, no CPT, ATP luminescence, 48 h | Potency, µM (doses to about 46.2 µM), most hits filed as inhibitors | 420,000 tested, 15% active; further: nearly all actives have a fitted effect of over 55% in size
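A cellular qHTS used chicken DT40 cells lacking endogenous Tdp1 but carrying stably transfected human TDP1. Compounds were applied without camptothecin, and cell growth kinetics were judged by ATP-dependent luminescence after ≥48 hr.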
VDR inhibitor = blocks the human vitamin D receptor; VDR-SRC2-3 peptide fluorescence polarization, 2 h; 400,000 tested, 0.93% active; AID 504847; P11473; Potency, µM, most hits filed as inhibitors
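After 23 nl compound addition and a short centrifugation, plates sat for 2 hours at ambient temperature; polarization of fluorescence then indicated loss of VDR binding to peptide SRC2-3.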
DT40 TDP1 CPT = DT40-hTDP1 cell growth loss with CPT. chicken DT40 Tdp1-/-;hTDP1 cells + 20 nM CPT, ATP luminescence, 48 h. Potency, µM (series often up to 46.2 µM), usual class: inhibitors. 420,000 tested, 12% active; further: nearly all actives have a fitted effect of over 55% in size
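Chicken DT40 Tdp1-/- cells stably complemented with human TDP1 were seeded at 400 cells/well in medium containing 20 nM camptothecin, exposed to pin-transferred compounds, and grown at 37 °C for at least 48 hr. Viability was read as ATP luminescence.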
PLK1 PBD inh = inhibitors of human PLK1 polo-box domain binding; 360,000 tested, 2.8% active; Plk1 PBD binding of FITC phosphopeptide, fluorescence polarization; Potency, µM, actives largely listed as inhibitors; AID 720504; further: series mostly up to about 57 µM; nearly all actives have a fitted effect of over 65% in size
TDP1 inh = blocks human tyrosyl-DNA phosphodiesterase 1; Q9NUW8; recombinant TDP1, AlphaScreen DNA substrate cleavage; Potency, µM (doses to about 130 µM), hits mostly inhibitors; 350,000 tested, 0.28% active; further: nearly all actives have a fitted effect of over 40% in size
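Here, a 5' biotin and 3' phosphotyrosine-FITC DNA oligonucleotide reports Tdp1 activity: intact substrate bridges AlphaScreen beads, while cleavage leaves a 3' phosphate and drops signal. All incubations at room temperature.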
GCN5L2 inh = inhibitors of human GCN5L2 histone acetyltransferase; Q92830; GCN5L2 HAT assay, ThioGlo1 CoA-SH fluorescence; Potency, µM (top dose mostly 58.9 µM), most hits filed as inhibitors; 390,000 tested, 0.21% active; AID 504327
Target sequence (Q92830 whole entry, looked up): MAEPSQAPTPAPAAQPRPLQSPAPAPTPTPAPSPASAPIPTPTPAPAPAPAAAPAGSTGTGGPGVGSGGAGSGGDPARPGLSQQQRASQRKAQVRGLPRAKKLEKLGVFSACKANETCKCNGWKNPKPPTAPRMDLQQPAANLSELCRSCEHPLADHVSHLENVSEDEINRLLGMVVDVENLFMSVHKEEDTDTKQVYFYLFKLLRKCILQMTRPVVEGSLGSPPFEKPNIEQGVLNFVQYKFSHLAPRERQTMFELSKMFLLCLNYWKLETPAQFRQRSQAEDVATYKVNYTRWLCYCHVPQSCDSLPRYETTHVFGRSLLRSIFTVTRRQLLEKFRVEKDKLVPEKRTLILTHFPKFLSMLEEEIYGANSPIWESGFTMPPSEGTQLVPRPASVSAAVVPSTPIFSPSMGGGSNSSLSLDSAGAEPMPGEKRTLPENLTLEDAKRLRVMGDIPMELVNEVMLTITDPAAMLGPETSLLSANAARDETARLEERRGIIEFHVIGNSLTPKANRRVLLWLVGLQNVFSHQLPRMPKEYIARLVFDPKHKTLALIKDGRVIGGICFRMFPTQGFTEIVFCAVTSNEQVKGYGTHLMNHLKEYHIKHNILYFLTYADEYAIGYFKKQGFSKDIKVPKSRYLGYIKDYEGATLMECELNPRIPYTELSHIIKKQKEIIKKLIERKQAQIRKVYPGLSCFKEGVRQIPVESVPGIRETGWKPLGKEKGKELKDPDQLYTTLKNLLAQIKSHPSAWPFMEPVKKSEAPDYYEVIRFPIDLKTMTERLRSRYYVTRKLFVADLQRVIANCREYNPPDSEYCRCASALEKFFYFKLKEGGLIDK
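qHTS, 1536-well. 20nM enzyme, pH 7.5 HEPES/EDTA/Tween-20 buffer; 15 min compound preinc., RT. Start: 75uM H3(1-25), 70uM AcCoA, 50uM ThioGlo1. Read Ex340/Em540 at t=0 (autofluorescence flag) and t=20 min.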
Numbers stand for hits; n = inactive; u = inconclusive; x = no result shown; [ ] = dose if it differs, or a comment. Hits are enriched below; roughly 18% of the tested compounds scored in any of these assays. The call rests on the fitted dose curve; in most records, active means well fitted curve in the direction sought with a large enough effect; inconclusive means small, poorly fitted or top-dose-only effect, or another doubt; inactive means no such curve, though single readings can be large; an effect the other way counts as inactive or inconclusive.

SMILES	DT40 TDP1 no CPT	VDR inhibitor	DT40 TDP1 CPT	PLK1 PBD inh	TDP1 inh	GCN5L2 inh
O=C(CSc1nc(C(F)(F)F)cc(=O)[nH]1)Nc1cccc2ccccc12	n	n	n	n	n[0.505 µM]	n
COc1cccc(CNC(=O)c2c(C)nn(-c3cccc(C)c3)c2-n2cccc2)c1	15µM	n	u	x	n	n
O=C(CSc1nc2ccccc2[nH]1)Nc1ccc2c(c1)OCCO2	n	n	u	n	n	n
C=C(C)[C@H]1CC=C(CO)CC1	x	n	x	x	n	n
CC(C)N(C)c1ncnc2c1ncn2[C@H]1CN(Cc2ccc3c(c2)OCO3)C[C@@H](CO)O1	u	x	n	n	x	x
Cc1ccc(-c2nc3ccccn3c2Nc2ccc3c(c2)OCCO3)s1	n	n	n	x	n	n
NS(=O)(=O)c1ccc(NC(=S)NCC2CCCO2)cc1 (stereo unspecified)	n	n	u	24µM	n	n
O=[N+]([O-])c1cc2ccccc2c(O)c1O	u	x	23.1µM	5.32µM	x	x
CC1(C)Oc2ccc(C(=O)N/N=C/c3ccc(O)cc3)cc2NC1=O	n	n	n	n	x	n
CCc1ccc(C2=CC(c3cccc(C)c3)n3c(nc4ccccc43)N2)cc1 (stereo unspecified)	2.6µM	n	u	x	n	n
CCOC(=O)c1cnn(-c2ccccc2)c1-n1cccc1C(=O)C(=O)Nc1ccccc1C(F)(F)F	21µM	n	u	n	n	n
COc1ccc2[nH]c(C)c(CN3CCC(C)CC3)c(=O)c2c1	n	n	n	n	n	n
O=c1c2cc(F)ccc2sn1-c1ccccc1Cl	2.3µM	x	2.6µM	2.7µM	x	x
CSc1ccc(/C=C/c2nc3ccccc3n2S(=O)(=O)c2ccc(Br)cc2)cc1	10µM	n	15µM	x	n	n
Cc1ccc(CSCCNS(=O)(=O)c2ccccc2)cc1	29µM	n	n	u	n	n
O=C(OCc1cn([C@@H]2C[C@H](c3ccccc3)N(C(=O)C3CCCCC3)C[C@H]2O)nn1)c1ccccc1	u	x	n	n	x	x
COc1ccc(C(=O)NCCOc2cccc(Oc3ccccc3)c2)cc1OC	12µM	n	u	n	n	u
CC(C)c1ccc(NC(=O)CSC2=Nc3ccccc3C3=NC(CC(=O)NC4CCCCC4)C(=O)N23)cc1 (stereo unspecified)	21µM	n	21µM	x	n	n
COC(=O)[C@@]12C[C@@H](CC(=O)NCCc3ccccc3OC)C(=O)N(Cc3cccc4ccccc34)C1=CCC(C)(C)C2	u	x	u	n	x	x
CCOC(=O)C1CCCN(C(=O)c2cc(S(=O)(=O)N3CCCCC3)c[nH]2)C1 (stereo unspecified)	n	n	n	n	x	n
CCOc1ccc(Nc2nc(Nc3ccc(OCC)cc3)nc(N3CCOCC3)n2)cc1	n	n	n	x	x	n
COc1ccc2[nH]c(C)c(C(=O)CN3CCN(C/C=C/c4ccccc4)CC3)c2c1	u	n	18µM	n	x	n
O=C(N/N=C/c1cc2ccccc2nc1Cl)[C@H]1C[C@@H]1c1ccccc1	16µM	n	21µM	n	n	n
O=C(/C=C/c1cccs1)NC(=S)NNC(=O)c1ccccc1O	4.61µM	n	5.17µM	n	n	n
O=C(Nc1ccncc1)c1ccc(Br)cc1	5.2µM	n	u	n	x	n
SMILES	DT40 TDP1 no CPT	VDR inhibitor	DT40 TDP1 CPT	PLK1 PBD inh	TDP1 inh	GCN5L2 inh
N#CN1CCC(NC(=O)c2cccc(F)c2)CC1	x	x	x	x	n	x
Cn1c(NCc2ccc3occc3c2)nc2cc(-c3cccc(C(F)(F)F)c3)sc2c1=O	n	x	n	n	x	x
O=C(Nc1cccc(Cl)c1)c1cccc(Oc2ccc([N+](=O)[O-])cc2Cl)c1	u	n	u	n	n	n
CCCN(CC(=O)Nc1cc(Cl)ccc1Cl)C(=O)c1ccccc1SCC(=O)N1CCCC1	n	n	u	n	n	n
Fc1ccc(NC(=S)NCc2cccs2)cc1	n	n	u	n	n	n
COc1ccc(C(=O)c2cn(Cc3cccc(C)c3)c3cc4c(cc3c2=O)OCO4)cc1	26µM	n	16µM	x	n	n
CCOC(=O)c1c(-c2ccc(-c3ccccc3)cc2)csc1NC(=O)CCN1CCOCC1	14.6µM	n	18.4µM	n	n	n
Cc1nc2ccc(NS(=O)(=O)c3ccc(Br)cc3)cc2s1	5.2µM	n	13µM	n	n	n
COc1ccc(Nc2ncc3c(n2)CCN(Cc2cc(Br)cs2)C3)c(OC)c1	15µM	n	18µM	x	n	n
CC(C)(C)C1CCc2c(sc(NC(=O)c3ccco3)c2C(=O)Nc2ccccc2Cl)C1 (stereo unspecified)	n	n	n	x	x	n
Cc1cc(/C=C(\C#N)C(=O)Nc2ccc(Cl)cc2)c(C)n1-c1ccc(N2CCOCC2)c([N+](=O)[O-])c1	7.3µM	n	7.3µM	n	n	n
O=C(Nc1ccc(C(=O)N2CCCCC2)cc1)[C@H]1O[C@@H](n2ccc(=O)[nH]c2=O)[C@H](O)[C@@H]1O	n	x	n	n	x	x
CCn1c(=O)c2sccc2n2c(CCCC(=O)N3CCN(c4ccc(F)cc4)CC3)nnc12	18µM	n	15µM	x	n	n
Cc1ccc(N(Cc2cc3ccc(C)cc3[nH]c2=O)C(=O)c2ccco2)c(C)c1	23µM	u	u	u	n	n
O=C(Nc1ccccc1C(=O)NC1CC1)c1ccccc1	n	n	n	n	n	n
CCc1cc(C(=O)N2CCN(C(=O)c3ccccc3)CC2)sc1C	u	n	n	n	n	n
COc1ccc(C(=O)N2CCC3(CCN(C(=O)Nc4cccc(C#N)c4)CC3)CC2)cc1	u	n	n	x	x	n
CSc1ccc(CCNC(=O)Cn2nc(C)n3c(cc4sccc43)c2=O)cc1	n	n	n	x	n	n
Cc1ccc(CNC(=O)c2cc3c(s2)-c2c(C)cccc2OC3)cc1	u	n	n	x	n	n
O=S(c1ccc2ccccc2c1)c1cnns1 (stereo unspecified)	2.6µM	n	1µM	n	n	n
COc1cccc(C2C=C(Nc3ccccc3)C(=O)N2c2ccccc2)c1 (stereo unspecified)	n	n	n	n	n	n
Cc1ccc(NC(=O)CN(C)C(=O)COC(=O)c2ccc(Cl)cc2O)cc1	n	n	u	n	n	n
CCOC(=O)C1CCN(c2cc3c(cc2NC(=O)c2cc(OC)ccc2Br)n(C)c(=O)n3C)CC1	12µM	n	16µM	u	n	n
CCCCCc1nnc(NC(=O)NS(=O)(=O)c2ccc(C)cc2)s1	n	n	n	n	n[0.0935 µM]	n
Cc1ccc(-n2cccn2)c(CN2CCCC(CNC(=O)c3ccc(F)cc3)C2)c1 (stereo unspecified)	12µM	n	u	n	n	n
Cc1ccc2cc(CN(C(=O)c3ccco3)c3cccc(C)c3C)c(=O)[nH]c2c1	u	u	n	u	n	n
